# An excerpt weighted towards active compounds, which were near 3.1% of everything screened.
# LMP1 NFkB inh: Epstein-Barr LMP1 NF-kappaB reporter inhibition. LMP1-induced NF-kappaB luciferase reporter cells, luminescence. inhibition, % at 12.5 µM. 350,000 compounds, 0.69% hits; in the data active means inhibition above about 41%; inconclusive means no clear call, values can overlap the other calls;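 further: 0% = neutral control wells and 100% = reference inhibitor control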
# PAX8 reporter: PAX8 transcriptional activity inhibition; RMG-I TPO-luciferase reporter, SteadyGlo, 24 h; inhibition, % at 12.6 µM; 360,000 compounds, 1.2% hits; AID 652154;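 active means mean replicate inhibition at least 60% with every replicate also reaching 60%; inconclusive means only one of the two criteria is met; inactive means mean below 60% and not all replicates reaching 60%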;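 further: luciferase light reporting Pax8 driven TPO promoter activity; plate controls were median of neutral control wells for no effect and mitoxantrone controls for full effect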
# EWS-Fli block: blocks EWS/Fli oncoprotein-driven transcription | 350,000 compounds, 0.67% hits | inhibition, % at 12.6 µM | A673 NR0B1-luciferase reporter, viability-normalised;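 active means mean inhibition of at least 50% after viability correction, with every replicate also passing that limit; inconclusive means mean reaches 50% but only one of two replicates passes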;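 further: firefly luciferase signal divided by Alamar Blue viability fluorescence both relative to DMSO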
# TWEAK-Fn14 inh: inhibitors of TWEAK-Fn14 interaction signaling | TWEAK-stimulated Fn14 reporter cells, luciferase luminescence, 8 h | inhibition, % at 10 µM | 360,000 compounds, 2% hits | AID 1159606; in the data active means inhibition above about 50%
# LGR2 inh: blocks bursicon-induced cAMP signaling via Drosophila LGR2; 380,000 compounds, 0.35% hits; HEK293 LGR2, CRE-luciferase, bursicon-stimulated, 4 h; AID 720647; inhibition, % at 9.99 µM;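 active means drop in luminescence signal, shown as inhibition above about 50% in the replicate tests, limit read from the data, passing the limit was not always enough; inconclusive means probably only some replicates passing the limit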;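 further: agonist challenge used bursicon conditioned medium at about half maximal strength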
# TROY NFkB inh: blocks TROY-dependent signaling in reporter cells | Q293 LMP1-TROYcd NF-kB luciferase reporter, 4 h | inhibition, % at 10 µM | AID 1347056 | 360,000 compounds, 0.98% hits;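 active means compounds whose plate-normalised and pattern-corrected inhibition of the luciferase reporter signal at the single screening dose is 50% or more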
# Starred values were filed as active, the others as inactive; ? = inconclusive; · = no result given.
SMILES,LMP1 NFkB inh,PAX8 reporter,EWS-Fli block,TWEAK-Fn14 inh,LGR2 inh,TROY NFkB inh
C[C@@H]1CCCCO[C@H](CN(C)Cc2ccc3c(c2)OCO3)[C@@H](C)CN([C@@H](C)CO)C(=O)c2cc(NS(=O)(=O)c3ccc(Cl)cc3)ccc2O1,·,114*,?,·,32,·
O=C1C(C=Nc2ccc(F)cc2)=C(O)c2ccccc21,-36,-113,-60,80*,14,35
O=C(COC(=O)c1cccs1)c1ccc2ccccc2c1,16,-126,·,-12,·,-70
Cc1ccc2ncnc(Nc3cccc(C(=O)O)c3)c2c1,1,-18,-8,-18,11,11
Cc1ccc(NC2=C/C(=N/S(=O)(=O)c3cccs3)c3ccccc3C2=O)cc1,80*,53,25,94*,·,60*
CO[C@H]1CN(C)C(=O)c2cc(NC(=O)C3CC3)ccc2OC[C@H](C)N(C(=O)c2cccnc2)C[C@H]1C,·,·,-9,·,3,·
C[C@@H]1CN([C@H](C)CO)S(=O)(=O)c2ccc(-c3ccncc3)cc2O[C@@H]1CN(C)C(=O)c1cccc(F)c1,·,36,-2,·,4,·
C[C@H](NC(=O)C[C@@H]1CC[C@@H](NC(=O)Nc2ccc3c(c2)OCO3)[C@H](CO)O1)c1ccccc1,·,-13,14,·,8,·
CCC(=O)N1CC(=O)N2[C@H](CO)[C@H](c3ccc(C#CCc4ccccc4)cc3)[C@H]2C1,·,·,·,·,19,·
CCCc1[nH]nc2c1C(c1cn[nH]c1-c1ccc(F)cc1)C(C#N)=C(N)O2 (stereo not drawn),10,·,·,54*,·,28
Cc1nnc(NC(=O)c2ccc(N3CCCC3=O)cc2)s1,-23,-96,-21,0,-22,-11
C/C=C/c1ccc([C@H]2[C@@H](CO)N3C(=O)CN(C(=O)c4ccc(F)cc4)C[C@@H]23)cc1,·,0,3,·,1,·
O=C(/C=C/c1ccc(F)cc1)c1ccccc1Br,-13,19,·,63*,7,1
Cc1ccnc(NC(=O)c2oc3ccccc3c2C)c1,-8,·,48,51*,33,2
Cc1cc(C)cc(NC(=O)COC(=O)Cc2ccccc2F)c1,0,-1,-1,75*,-1,-6
O=C(/C=C/c1ccc(O)cc1)c1ccc(O)cc1O,4,-96,-2,59*,-45,-22
CCC(=O)Nc1ccc2c(c1)C(=O)N(C)C[C@H](OC)[C@@H](C)CN(C(=O)c1cccnc1)[C@@H](C)CO2,·,·,-7,·,5,·
COC(=O)c1sccc1NC(=O)c1cc(-c2cc(C)ccc2C)nc2ccccc12,9,·,10,32,10,6
Cc1cccc(NC(=O)c2cnc3sccn3c2=O)c1,8,-99,-13,24,-54,-13
COc1ccc(-c2cc3nc[nH]c(=O)c3s2)cc1,-9,·,·,33,·,-42
COc1ccc2c(c1)OC(=O)CC2c1cc(OC)c(OC)c(OC)c1 (stereo not drawn),89*,-4,-82,15,24,7
COC(=O)Cc1ccc(NC(=S)N2CCN(c3ccccn3)CC2)cc1,2,-2,-4,-8,6,18
COc1ccccc1S(=O)(=O)N(C)C[C@H]1Oc2cc(C#CCC3CCCC3)ccc2S(=O)(=O)N([C@@H](C)CO)C[C@@H]1C,·,82*,20,·,-42,·
Cn1ccc(C(=O)Nc2ccc3c(c2)OCCO3)n1,31,-128,·,33,-15,-33
Cc1noc(C)c1NC(=O)N(C)C[C@H]1Oc2ccc(NC(=O)c3ccncc3)cc2C(=O)N([C@@H](C)CO)C[C@@H]1C,·,·,-3,·,4,·
SMILES,LMP1 NFkB inh,PAX8 reporter,EWS-Fli block,TWEAK-Fn14 inh,LGR2 inh,TROY NFkB inh
CC(=O)Nc1cccc(C(=O)/C=C/c2ccc(N(C)C)cc2)c1,3,-97,-55,-13,-39,-64
O=c1cc2oc3cc(O)c(O)cc3c(-c3ccccc3[N+](=O)[O-])c-2cc1O,23,102*,-55,45,19,37
COc1c(C)cccc1C(=O)NC(=S)Nc1ccccc1N1CCCC1,-3,-22,-18,57*,-41,68*
O=C(Nc1ccc(N2CCOCC2)cc1)c1cn2ccccc2n1,55*,·,·,68*,·,24
CCCc1c(C(=O)N/N=C/c2ccc(OCc3ccccc3)c(OC)c2)nnn1-c1nonc1N,-14,-14,-36,-26,-6,-8
COc1cccc2cc(C(=O)Nc3cccc(C)n3)c(=O)oc12,-20,·,·,57*,·,50
CO[C@H]1CN(C)C(=O)c2cc(NC(=O)C3CCCC3)ccc2OC[C@H](C)N(CC2CC2)C[C@H]1C,·,0,0,·,16,·
O=C(NCC1CCCO1)/C(=C\c1cccc([N+](=O)[O-])c1)NC(=O)c1ccccc1 (stereo not drawn),-8,5,4,4,-3,-6
COc1ccc(NC(=O)Cn2nnc(C(=O)NCCc3ccccc3)c2N)c(OC)c1,4,-7,·,4,-6,-16
CCOc1ccccc1NC(=O)c1nc(S(=O)(=O)Cc2cccc(C)c2)ncc1Cl,66*,132*,58*,79*,4,71*
O=C(NCC1CCCN(Cc2ccc3nonc3c2)C1)c1ccc(F)cc1 (stereo not drawn),8,4,3,7,-6,71*
CCc1ccc(-c2nc(CN3CCC(C(=O)N4CCN(c5ccccn5)CC4)CC3)c(C)o2)cc1,5,29,·,35,·,2
Cn1c(=O)c2[nH]c(N=Nc3ccc(N)cc3N)nc2n(C)c1=O,51*,-9,-3,8,-7,-12

# High-throughput results from PubChem BioAssay.
